In PubChem BioAssay:

Test system: not listed separately
Assay: probe aNOTCH2 binding on compound microarray – biochemical, small-molecule microarray, 635/667 nm fluorescence, primary screen (AID 1121);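 note: score merges feature fluorescence read at 667 nm with its signal to noise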
Details: higher = more signal

Row | SMILES | composite z-score
1 | COc1ccc([Si](C)(C)[C@H]2[C@H](CC(=O)N3CCC[C@H]3CO)O[C@@]3(C(=O)N(Cc4ccc(N5CCC5=O)cc4)c4ccccc43)[C@@H]2C)cc1 | -0.147
2 | C=CCNC(=O)[C@H]1[C@@H]2C(=O)O[C@@H](c3ccccc3)[C@@H](c3ccccc3)N2[C@@H](c2ccc(OCCO)cc2)[C@]12C(=O)Nc1ccc(C#CCNC(N)=O)cc12 | -0.0624
3 | C=CCC(OC(C)=O)[C@@H]1[C@@H](N(Cc2cccc3ccccc23)C(=O)Cc2ccc(F)cc2)c2cc(OCCCO)ccc2N1C(=O)c1ccc(-c2ccccc2)cc1 (some centres not stated) | 0.054
4 | CC1CC/C=C\[C@H]2OC34C=CCN(CCN5CCOCC5)C(=O)[C@H]3N(C(C)CO)C(=O)[C@@H]4C2C(=O)O1 (some centres not stated) | -0.0741
5 | C=CCN1C(=O)[C@]2(O[C@H](CCO)[C@@H]([Si](C)(C)c3ccc(OC)cc3)[C@@H]2C)c2cc(N3C(=O)COc4ccccc43)ccc21 | -0.175
6 | CN(C)C(=O)[C@]1(CCS(=O)(=O)c2ccccc2)N=C(c2ccc(OCCCO)cc2)O[C@@H]1c1ccccc1 | -0.0676
7 | Cc1ccccc1C(O)C1C=CC2C(=O)NC(=O)C2N1Nc1ccc(Cl)cc1Cl (configuration not stated) | -0.0453
8 | O=C1c2ccccc2[C@](Cc2ccccc2I)(C(=O)NC2CC2)[C@H](c2ccc(CO)cc2)N1Cc1ccccc1C(F)(F)F | -0.0986
9 | Cc1ccc(C(C)CC(O)C2C=CC3C(=O)N(c4ccccc4)C(=O)C3N2Nc2ccc(C#N)cc2)o1 (configuration not stated) | 0.115
10 | COc1ccc([Si](C)(C)[C@H]2[C@H](CCO)O[C@@]3(C(=O)N(Cc4ccccc4)c4ccc(N5C(=O)c6ccccc6Oc6ccccc65)cc43)[C@@H]2C)cc1 | -0.106
11 | COCCOC(=O)N1C(=O)[C@@]2(c3cc(C#CC4=CCCCC4)ccc31)[C@H](C(=O)N1CCCCCCC1)[C@H]1C(=O)O[C@H](c3ccccc3)[C@H](c3ccccc3)N1[C@@H]2c1ccc(OCCO)cc1 | 0.0424
12 | CC(C)[C@H]1NC(=O)[C@@]23C(=O)N[C@@H](Cc4ccccc4)C2[C@H](C)[C@@]2(C)O[C@H]2C3/C=C/C/C=C\CNC(=O)[C@H](Cc2ccccc2)NC1=O (some centres not stated) | -0.19
13 | CC(C)=CCCC(C)=CC(O)C1C=CC2C(=O)N(c3ccccc3)C(=O)C2N1Nc1ccccc1F (configuration not stated) | -0.186
14 | CC(C)C[C@@H]1NC(=O)CNC(=O)[C@@]23C(=O)N[C@@H](Cc4ccccc4)C2[C@H](C)[C@@]2(C)O[C@H]2C3/C=C/C/C=C\CNC1=O (some centres not stated) | -0.102
15 | COC(=O)[C@@]1(Cc2ccc(F)cc2)[C@H]2c3cc(C(=O)N(C)C)n(Cc4ccc(O)c(OC)c4)c3C[C@H]2CN1C(=O)c1ccccc1 | -0.127
16 | C=C(COC)C(=O)CC[C@@H](OC(=O)c1cccnc1)c1ccccc1OCCO | -0.0681
17 | CN(C)CCCNC(=O)[C@@H]1c2ccccc2C(=O)N(C2CCCCC2)[C@H]1c1ccc(CO)cc1 | -0.0891
18 | COc1cc(NN2C(C(O)c3ccc(I)cc3)C=CC3C(=O)N(c4ccccc4)C(=O)C32)cc(OC)c1OC (configuration not stated) | -0.0501
19 | Cc1ccc([C@H]2C(C(=O)O)=C[C@@H](C(C)(C)C)N2S(=O)(=O)c2ccc(C)cc2)cc1 | 0.0746
20 | CC(C)OC(=O)CC(=O)CC(O)c1ccc([N+](=O)[O-])cc1 (configuration not stated) | 0.0215
21 | NC(=O)N1C(=O)C2C(C1=O)C1C=C(CCCO)C2C(C2CC2)N1Cc1cccc(OC(F)(F)F)c1 (configuration not stated) | -0.179
22 | CC(CO)N1C(=O)[C@@H]2[C@H]3C(=O)OCC=C[C@H]3OC23C=CCN(c2ccc(Cl)cc2)C(=O)[C@@H]13 (some centres not stated) | -0.161
23 | NC(=O)[C@@H]1[C@H]2C(=O)O[C@H](c3ccccc3)[C@H](c3ccccc3)N2[C@H](c2ccc(OCCO)cc2)[C@@]12C(=O)Nc1ccc(C#CCCO)cc12 | -0.0681
24 | CCOC(=O)C[C@H]1[C@H](OC(=O)c2ccc(C(=O)c3ccccc3)cc2)[C@@H](NC(=O)CC(C)C)c2cc(OCCCO)ccc2N1C(=O)Cc1ccc(OC)cc1 | 0.075
25 | COCCCNC(=O)[C@@]1(c2ccc([N+](=O)[O-])cc2)CC(=O)N(CC23CC4CC(CC(C4)C2)C3)[C@@H]1c1ccc(CO)cc1I | -0.0561
26 | C=C(/C(=C/C[C@@H](OC(C)=O)c1ccc(CO)o1)c1cc(C(=O)OC)ccc1OC)C(C)C | -0.124

Target: Carbonic anhydrase 2 (Homo sapiens) (UniProt P00918)
Assay: compounds binding carbonic anhydrase 2 – biochemical, small-molecule microarray, Alexa647-labelled CAII, profiling panel (AID 1122)
Details: CAII-A647 binding fluorescence, higher = more signal

Row | SMILES | composite z-score
27 | Cc1nc2cc(Br)ccc2c(=O)n1Cc1cccc(O)c1 | 0.218
28 | C=C[C@@H](C)[C@H](O)c1ccc(OCCO)cc1 | 0.799
29 | C=CCN1C(=O)[C@]2(O[C@H](CCO)[C@@H]([Si](C)(C)c3ccc(OC)cc3)[C@@H]2C)c2cc(NC(=O)c3ccc(OC)cc3)ccc21 | 0.216
30 | CCOC(=O)C[C@H]1[C@H](OC(=O)c2cc3ccccc3oc2=O)[C@@H](NC(=O)c2ccc3ccccc3c2)c2cc(OCCCO)ccc2N1C(=O)Cc1ccc(OC)cc1 | 0.265
31 | COc1ccc(C#Cc2ccc3c(c2)[C@]2(C(=O)N3)[C@H](c3ccc(OCCO)cc3)N3[C@H](c4ccccc4)[C@H](c4ccccc4)OC(=O)[C@H]3[C@@H]2C(=O)N2CCc3cc(OC)c(OC)cc3C2)cc1 | 0.438
32 | COC(=O)c1c2oc(c1C(=O)OC)C(=O)N1CCC[C@H]1Cn1nncc1CN(Cc1ccccc1)C(=O)N[C@H](CO)CC2 | 0.75
33 | COC(=O)C(CC#Cc1ccc2c(c1)[C@]1(C(=O)N2)[C@H](c2ccc(O)cc2)N2[C@H](c3ccccc3)[C@H](c3ccccc3)OC(=O)[C@H]2[C@@H]1C(=O)N1CCCCCCC1)C(=O)OC | 0.816
34 | C=C[C@H](C)[C@H](OC(=O)Nc1ccc(OC)cc1)c1ccc(OCCO)cc1 | 0.464
35 | [N-]=[N+]=NC[C@H](Cc1ccccc1)NC(=O)c1ccccc1 | 0.294
36 | COc1ccc([Si](C)(C)[C@H]2[C@H](CC(=O)N3Cc4ccccc4C[C@H]3CO)O[C@@]3(C(=O)N(Cc4ccc(N5C(=O)c6cccc7cccc5c67)cc4)c4ccccc43)[C@@H]2C)cc1 | 0.376
37 | COc1ccc([Si](C)(C)[C@H]2[C@H](CC(=O)N3CCC[C@H]3CO)O[C@@]3(C(=O)N(Cc4ccc(N5CCC5=O)cc4)c4ccccc43)[C@@H]2C)cc1 | 0.474
38 | C=CCNC(=O)[C@H]1[C@@H]2C(=O)O[C@@H](c3ccccc3)[C@@H](c3ccccc3)N2[C@@H](c2ccc(OCCO)cc2)[C@]12C(=O)Nc1ccc(C#CCNC(N)=O)cc12 | 0.587
39 | C=CCC(OC(C)=O)[C@@H]1[C@@H](N(Cc2cccc3ccccc23)C(=O)Cc2ccc(F)cc2)c2cc(OCCCO)ccc2N1C(=O)c1ccc(-c2ccccc2)cc1 (some centres not stated) | -0.119
40 | CC1CC/C=C\[C@H]2OC34C=CCN(CCN5CCOCC5)C(=O)[C@H]3N(C(C)CO)C(=O)[C@@H]4C2C(=O)O1 (some centres not stated) | 0.738
41 | C=CCN1C(=O)[C@]2(O[C@H](CCO)[C@@H]([Si](C)(C)c3ccc(OC)cc3)[C@@H]2C)c2cc(N3C(=O)COc4ccccc43)ccc21 | 0.418
42 | CN(C)C(=O)[C@]1(CCS(=O)(=O)c2ccccc2)N=C(c2ccc(OCCCO)cc2)O[C@@H]1c1ccccc1 | 0.769
43 | Cc1ccccc1C(O)C1C=CC2C(=O)NC(=O)C2N1Nc1ccc(Cl)cc1Cl (configuration not stated) | 0.558
44 | O=C1c2ccccc2[C@](Cc2ccccc2I)(C(=O)NC2CC2)[C@H](c2ccc(CO)cc2)N1Cc1ccccc1C(F)(F)F | 0.66

Row | SMILES | composite z-score
45 | Cc1ccc(C(C)CC(O)C2C=CC3C(=O)N(c4ccccc4)C(=O)C3N2Nc2ccc(C#N)cc2)o1 (configuration not stated) | 0.707
46 | COc1ccc([Si](C)(C)[C@H]2[C@H](CCO)O[C@@]3(C(=O)N(Cc4ccccc4)c4ccc(N5C(=O)c6ccccc6Oc6ccccc65)cc43)[C@@H]2C)cc1 | 0.532
47 | COCCOC(=O)N1C(=O)[C@@]2(c3cc(C#CC4=CCCCC4)ccc31)[C@H](C(=O)N1CCCCCCC1)[C@H]1C(=O)O[C@H](c3ccccc3)[C@H](c3ccccc3)N1[C@@H]2c1ccc(OCCO)cc1 | 0.399
48 | CC(C)[C@H]1NC(=O)[C@@]23C(=O)N[C@@H](Cc4ccccc4)C2[C@H](C)[C@@]2(C)O[C@H]2C3/C=C/C/C=C\CNC(=O)[C@H](Cc2ccccc2)NC1=O (some centres not stated) | 0.318
49 | CC(C)=CCCC(C)=CC(O)C1C=CC2C(=O)N(c3ccccc3)C(=O)C2N1Nc1ccccc1F (configuration not stated) | 0.662
50 | CC(C)C[C@@H]1NC(=O)CNC(=O)[C@@]23C(=O)N[C@@H](Cc4ccccc4)C2[C@H](C)[C@@]2(C)O[C@H]2C3/C=C/C/C=C\CNC1=O (some centres not stated) | 0.461
51 | COC(=O)[C@@]1(Cc2ccc(F)cc2)[C@H]2c3cc(C(=O)N(C)C)n(Cc4ccc(O)c(OC)c4)c3C[C@H]2CN1C(=O)c1ccccc1 | 0.659
52 | C=C(COC)C(=O)CC[C@@H](OC(=O)c1cccnc1)c1ccccc1OCCO | 0.758
53 | CN(C)CCCNC(=O)[C@@H]1c2ccccc2C(=O)N(C2CCCCC2)[C@H]1c1ccc(CO)cc1 | 0.672
54 | COc1cc(NN2C(C(O)c3ccc(I)cc3)C=CC3C(=O)N(c4ccccc4)C(=O)C32)cc(OC)c1OC (configuration not stated) | 0.758
55 | Cc1ccc([C@H]2C(C(=O)O)=C[C@@H](C(C)(C)C)N2S(=O)(=O)c2ccc(C)cc2)cc1 | 0.531
56 | CC(C)OC(=O)CC(=O)CC(O)c1ccc([N+](=O)[O-])cc1 (configuration not stated) | 0.152
57 | NC(=O)N1C(=O)C2C(C1=O)C1C=C(CCCO)C2C(C2CC2)N1Cc1cccc(OC(F)(F)F)c1 (configuration not stated) | 0.653
58 | CC(CO)N1C(=O)[C@@H]2[C@H]3C(=O)OCC=C[C@H]3OC23C=CCN(c2ccc(Cl)cc2)C(=O)[C@@H]13 (some centres not stated) | 0.935
59 | NC(=O)[C@@H]1[C@H]2C(=O)O[C@H](c3ccccc3)[C@H](c3ccccc3)N2[C@H](c2ccc(OCCO)cc2)[C@@]12C(=O)Nc1ccc(C#CCCO)cc12 | 0.407
60 | CCOC(=O)C[C@H]1[C@H](OC(=O)c2ccc(C(=O)c3ccccc3)cc2)[C@@H](NC(=O)CC(C)C)c2cc(OCCCO)ccc2N1C(=O)Cc1ccc(OC)cc1 | 0.139
61 | COCCCNC(=O)[C@@]1(c2ccc([N+](=O)[O-])cc2)CC(=O)N(CC23CC4CC(CC(C4)C2)C3)[C@@H]1c1ccc(CO)cc1I | 0.126
62 | C=C(/C(=C/C[C@@H](OC(C)=O)c1ccc(CO)o1)c1cc(C(=O)OC)ccc1OC)C(C)C | 0.662
